This is part of a sample that, as a whole, favours compounds with a hit. Of some 83,000 tested, about 20% had one in any assay.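 How to read the values: 0–100, growth inhibition (40 = 60% inhibited); 0, no net growth; -100 to 0, cell death (-40 = 40% of starting cells died; -100 = all dead).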 Unmarked numbers belong to inactive results. The source made the active and inactive calls. Rule for the calls: active = growth percent below 10; inactive = the rest.

The record followed here is PubChem BioAssay (NCI).

Holding throughout (experiment): NCI-60 one-dose screen, 48 h (100 = growth as untreated, 0 = no growth, -100 = all killed)
One assay relates to NCI-H23 lung. The following applies: 10 µM unless noted.
The next assay concerns NCI-H226 lung. As to conditions: 10 µM unless noted.
For a further assay, the system named is NCI-H322M lung. As to conditions: 10 µM unless noted.
A further assay has as its system HOP-62 NSCLC. As to conditions: 10 µM unless noted.
A further assay concerns NCI-H460 lung. As to conditions: 10 µM unless noted.
For another assay, the system named is HOP-92 NSCLC. As to conditions: 10 µM unless noted.
In another assay the test system is NCI-H522 lung. As to conditions: 10 µM unless noted.
A further assay deals with A549/ATCC NSCLC. As to conditions: 10 µM unless noted.
The test system of another assay is 786-0 renal. The following applies: 10 µM unless noted.
For the next assay, the system named is COLO 205 colon. As to conditions: 10 µM unless noted.
For another assay, the system named is DU-145 prostate. The following applies: 10 µM unless noted.
The test system of the next assay is K-562 leukemia. As to conditions: 10 µM unless noted.
A further assay concerns MALME-3M melanoma. The following applies: 10 µM unless noted.
The subject of the next assay is MDA-MB-231 breast. The following applies: 10 µM unless noted.
The subject of the next assay is RXF 393 renal. The following applies: 10 µM unless noted.
For another assay, the system named is SF-268 CNS. As to conditions: 10 µM unless noted.
In a further assay the test system is SF-295 CNS. The following applies: 10 µM unless noted.
A further assay has as its system SF-539 CNS. The following applies: 10 µM unless noted.
The next assay concerns UACC-257 melanoma. The following applies: 10 µM.
The subject of another assay is M14 melanoma. As to conditions: 10 µM unless noted.

With `N#Cc1c(-c2cccs2)cc(-c2cnccn2)nc1SCC(=O)NNC(=S)Nc1ccc(F)cc1`, the growth in the assay with NCI-H23 lung was 108%; in the assay on NCI-H226 lung it was 117%; in the assay with NCI-H322M lung it was 97.3%; in the assay on HOP-62 NSCLC it was 106%; in the assay with NCI-H460 lung, 105%; in the assay with HOP-92 NSCLC, 112%. For the same molecule, the growth in the assay with NCI-H522 lung was 95.5%; with A549/ATCC NSCLC it was 100%; with 786-0 renal, 99.3%; in the assay with COLO 205 colon, 112%; with DU-145 prostate, 109%; in the assay with K-562 leukemia, 92.2%. Further, the growth is 127% in the assay on MALME-3M melanoma; 94.5% in the assay on MDA-MB-231 breast; 141% in the assay on RXF 393 renal; 106% in the assay with SF-268 CNS; 106% in the assay on SF-295 CNS; 98.1% in the assay with SF-539 CNS. Further, the figures for the growth in the assay with UACC-257 melanoma and with M14 melanoma were 112% and 104%, respectively.
Consider `COc1ccc(-c2nnc(SCc3ccc(O)c4ncccc34)o2)cc1`, for which the growth in the assay on NCI-H23 lung was 38.2%; in the assay with NCI-H226 lung, 63.7%; in the assay with NCI-H322M lung it was 49.3%; with HOP-62 NSCLC it was 32.2%; in the assay with NCI-H460 lung, 14.9%; in the assay on HOP-92 NSCLC it was -2.2% (active). Further, the growth was 27.2% in the assay with NCI-H522 lung; 41.2% with A549/ATCC NSCLC; 38.2% in the assay with 786-0 renal; 102% in the assay with COLO 205 colon; 32.7% in the assay with DU-145 prostate; 16.3% with K-562 leukemia. The growth in the assay with MALME-3M melanoma was 50%; in the assay with MDA-MB-231 breast it was 52.1%; with RXF 393 renal, 60.2%; with SF-268 CNS, 30.9%; in the assay with SF-295 CNS it was 15.6%; with SF-539 CNS, 27.2%. Further, the growth was 28.3% with UACC-257 melanoma and 31.4% in the assay on M14 melanoma.
Turning to `O=[N+]([O-])c1ccc(-c2nnc(SCc3ccc(O)c4ncccc34)n2-c2ccccc2)cc1`, the growth in the assay with NCI-H23 lung is 13.7%; in the assay with NCI-H226 lung, 87.3%; in the assay with NCI-H322M lung, 41.7%; in the assay with HOP-62 NSCLC, 23.2%; with NCI-H460 lung, 5.75% (active); with HOP-92 NSCLC, -24.4% (active). The growth with NCI-H522 lung is 9.93% (active); in the assay on A549/ATCC NSCLC it was 22.4%; with 786-0 renal, 30.8%; with COLO 205 colon, 110%; in the assay on DU-145 prostate, 29%; in the assay on K-562 leukemia, 21.2%. For the same molecule, the growth was 19.6% in the assay with MALME-3M melanoma; 24.8% in the assay with MDA-MB-231 breast; 16.3% with RXF 393 renal; 23.6% in the assay with SF-268 CNS; 5.71% (active) with SF-295 CNS; 11.7% in the assay with SF-539 CNS. Also, the growth in the assay with UACC-257 melanoma was 42.5%; in the assay on M14 melanoma it was 24.2%.
Regarding `CCN(CC)CCN1C(=O)c2c(c3c4cccnc4[nH]c3c3ccc4ccccc4c23)C1=O`, the growth in the assay on NCI-H23 lung was 60.3%; in the assay with NCI-H226 lung, 79.4%; in the assay on NCI-H322M lung, 76.7%; in the assay with HOP-62 NSCLC, 38.4%; in the assay on NCI-H460 lung, 13.8%; with HOP-92 NSCLC, 91.9%. Moreover, the growth in the assay on NCI-H522 lung was 65.4%; with A549/ATCC NSCLC it was 60%; with 786-0 renal, 60.9%; in the assay on COLO 205 colon, 72.1%; with DU-145 prostate, 54.7%; in the assay with K-562 leukemia, 18.7%. Besides, the growth with MALME-3M melanoma was 86.7%; in the assay with MDA-MB-231 breast, 89.7%; in the assay with RXF 393 renal, 78.8%; in the assay with SF-268 CNS, 50.3%; with SF-295 CNS, 35.4%; with SF-539 CNS it was 76.5%. The growth in the assay with UACC-257 melanoma was 98.2%; in the assay with M14 melanoma, 61.1%.
As to `COc1ccc(NC(=O)[C@H](C)NC(=O)OC(C)(C)C)cc1C(=O)Nc1cccc(-c2cc(=O)c3c(OC)c(OC)c(OC)cc3o2)c1`, the growth was -24.8% (active) in the assay with NCI-H23 lung; 16% in the assay with NCI-H226 lung; -0.408% (active) in the assay on NCI-H322M lung; -17.5% (active) in the assay on HOP-62 NSCLC; -21.4% (active) in the assay with NCI-H460 lung; -50% (active) with HOP-92 NSCLC. For the same molecule, the growth with NCI-H522 lung was -46.4% (active); in the assay on A549/ATCC NSCLC, 7.37% (active); in the assay with 786-0 renal, 0.528% (active); with COLO 205 colon, -70% (active); in the assay on DU-145 prostate, 23%; with K-562 leukemia, 10.6%. Also, the growth was -13.2% (active) in the assay on MALME-3M melanoma; -46.4% (active) with MDA-MB-231 breast; -84.4% (active) in the assay on RXF 393 renal; 34.9% in the assay on SF-268 CNS; -11.4% (active) with SF-295 CNS; -38.1% (active) in the assay with SF-539 CNS. Besides, the growth was -74.4% (active) in the assay with UACC-257 melanoma and -52.3% (active) with M14 melanoma.
With `CCCC(=O)NC(c1cccnc1)c1cc(Cl)c2cccnc2c1O` (stereo not given), the growth with NCI-H23 lung was 44.7%; with NCI-H226 lung, 48.9%; with NCI-H322M lung, 47.1%; in the assay on HOP-62 NSCLC, 32.2%; with NCI-H460 lung, 25.3%; in the assay on HOP-92 NSCLC it was -5.51% (active). For the same molecule, the growth in the assay on NCI-H522 lung was 16.8%; in the assay on A549/ATCC NSCLC it was 39.7%; in the assay with 786-0 renal it was 50.9%; in the assay with COLO 205 colon, 30.8%; with DU-145 prostate, 62.9%; with K-562 leukemia, 19.7%. Further, the growth in the assay with MALME-3M melanoma is 79.6%; in the assay on MDA-MB-231 breast it was 45.1%; in the assay with RXF 393 renal, 80.5%; in the assay with SF-268 CNS, 42.7%; with SF-295 CNS it was 10.8%; in the assay with SF-539 CNS, 38%. Besides, the growth in the assay on UACC-257 melanoma was 34.9%; with M14 melanoma, 44%.
Take `Cn1cc(-c2nnc(N)nc2-c2cn(C)c3ccc(F)cc23)c2cc(F)ccc21`: the growth is 101% in the assay with NCI-H23 lung; 97.4% with NCI-H226 lung; 101% in the assay with NCI-H322M lung; 90.7% in the assay with HOP-62 NSCLC; 102% with NCI-H460 lung; 116% with HOP-92 NSCLC. In addition, the growth was 73.2% with NCI-H522 lung; 77.2% in the assay on A549/ATCC NSCLC; 86.1% in the assay on 786-0 renal; 107% in the assay with COLO 205 colon; 95.6% in the assay on DU-145 prostate; 101% in the assay with K-562 leukemia. For the same molecule, the growth was 107% with MALME-3M melanoma; 94.6% in the assay on MDA-MB-231 breast; 104% with RXF 393 renal; 78.5% in the assay with SF-268 CNS; 113% in the assay with SF-295 CNS; 96.4% in the assay on SF-539 CNS. For the same molecule, the growth in the assay on UACC-257 melanoma and with M14 melanoma was 101% throughout.
In the case of `O=c1[nH]c2cc(Cl)ccc2n1C1CCN(c2ccc3nnc(Cl)n3n2)CC1`, the growth in the assay with NCI-H23 lung is 91%; in the assay on NCI-H226 lung it was 87.4%; with NCI-H322M lung, 87.7%; in the assay with HOP-62 NSCLC it was 95.4%; with NCI-H460 lung, 100%; in the assay on HOP-92 NSCLC it was 103%. Further, the growth was 87.2% in the assay on NCI-H522 lung; 88.3% in the assay on A549/ATCC NSCLC; 97.3% in the assay with 786-0 renal; 107% in the assay with COLO 205 colon; 99.8% in the assay with DU-145 prostate; 81.4% in the assay on K-562 leukemia. The growth with MALME-3M melanoma is 104%; in the assay on MDA-MB-231 breast, 95.6%; in the assay with RXF 393 renal, 83.7%; in the assay with SF-268 CNS, 92.5%; with SF-295 CNS it was 87.5%; in the assay on SF-539 CNS, 91%. In addition, the growth in the assay with UACC-257 melanoma was 95.9%; with M14 melanoma it was 98.1%.
